“And” between values parts separate entries of the source, which are not always exact repeats. Equal values may be shown once. Records with an inconclusive call do not appear. Where a call stands in place of a potency, no number is given. The source made the active and inactive calls. Unless noted, calls come from the whole dose curve.
Experiment: qHTS assay to identify small molecule agonists of the NFkB signaling pathway - cell viability counter screen (AID 1159515); note: nearly all actives have a fitted effect of over 55% in size
Details: NFkB-bla ME-180 viability, CellTiter-Glo luminescence, 5 h; series mostly up to 61 µM
Procedure, shortened: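 Multiplexed viability readout: after the 5 hr compound exposure and 1.5 hr FRET substrate step, CellTiter-Glo reagent went into the same NFkB-bla ME-180 wells; ATP luminescence was measured after 30 min at room temperature.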

SMILES | Potency
COc1ccc([C@@H]2CC(=O)c3c(O)cc(O[C@@H]4O[C@H](CO[C@@H]5O[C@@H](C)[C@H](O)[C@@H](O)[C@H]5O)[C@@H](O)[C@H](O)[C@H]4O)cc3O2)cc1OC | inactive
CCCN(CCC)C(=O)SCC | inactive
CC/C(C)=N/O | inactive
CC/C=C(\C(=O)N[C@@H]1C(=O)N2C(C(=O)OCOC(=O)C(C)(C)C)=C(COC(N)=O)CS[C@H]12)c1csc(N)n1 | inactive
COC(=O)CCCCC(=O)OC | inactive
C[Si](C)(C)N[Si](C)(C)C | inactive
COC(=O)/C=C\C(=O)OC | inactive
O=C1C(N(CO)C(=O)NCO)N(CO)C(=O)N1CO (stereo unspecified) | inactive
NC(N)=S | inactive
c1cnc2c(c1)ccc1cccnc12 | inactive
Nc1cccc(N)n1 | inactive
OCC(CO)(CO)CO | inactive
Oc1ccc(Cc2ccccc2O)cc1 | inactive

Experiment: qHTS assay to identify small molecule agonists of the endoplasmic reticulum stress response signaling pathway (AID 1159516; active = well fitted activation curve with a large enough effect in the signal ratio in the repeat runs, not every such curve was filed as active; the % refers to the signal ratio; note: potency is the fitted concentration of half-maximal effect)
Details: ESRE-bla HeLa, ER stress beta-lactamase reporter, 5 h; series mostly up to 61 µM
Procedure, shortened: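 Tox21 10K library screened in quantitative HTS format on ESRE-bla HeLa cells, a beta-lactamase reporter under ER stress response element control; 5 hr treatment, FRET read.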

SMILES | Potency
CC1=CC(=O)CC(C)(C)C1 | inactive
Clc1cccc(Cl)c1NC1=NCCN1 | inactive
CC1(C)C(=O)N(Cl)C(=O)N1Cl | inactive
CCCCCCCC(=O)O | inactive
O=C1O[C@H]([C@H](O)CO)C(O)=C1O | inactive
CS(=O)(=O)c1ccc(Cl)cc1 | inactive
OB(O)O | inactive
CC(=O)OCc1ccc2c(c1)OCO2 | inactive
CCCCCCCCCCCCCC(=O)O | inactive
CC1(C)[C@@H](O[C@H]2O[C@H](C(=O)O)[C@@H](O)[C@H](O)[C@H]2O[C@@H]2O[C@H](C(=O)O)[C@@H](O)[C@H](O)[C@H]2O)CC[C@]2(C)[C@H]3C(=O)C=C4[C@@H]5C[C@@](C)(C(=O)O)CC[C@]5(C)CC[C@@]4(C)[C@]3(C)CC[C@@H]12 | inactive
Cc1ccncc1 | inactive
O=Cc1ccc(CO)o1 | inactive
CC(=O)Nc1ccc(CC(=O)O)cc1 | inactive
COc1cc(NC(=O)CC(C)=O)c(OC)cc1Cl | inactive
CC(COCC(C)OC(=O)c1ccccc1)OC(=O)c1ccccc1 (stereo unspecified) | inactive
CC(C)c1ccc(C(C)C)cc1 | inactive
CCN(CC)CCNC(=O)c1ccc(N)cc1 | inactive
O=C(NCC1CCCCN1)c1cc(OCC(F)(F)F)ccc1OCC(F)(F)F (stereo unspecified) | inactive
C[n+]1ccn(CCO)c1 | inactive

SMILES | Potency
C=CC(=O)NCOCCCC | inactive
O=[N+]([O-])c1cc(C(F)(F)F)ccc1Cl | inactive
CCCCC(=O)O | inactive
C1CCCNCC1 | inactive
COc1ccc2cc3[n+](cc2c1OC)CCc1cc2c(cc1-3)OCO2 | inactive
Nc1nc(N)c2nc(-c3ccccc3)c(N)nc2n1 | 49 µM (active) and 21.3 µM (active)
COc1ccc([C@@H]2CC(=O)c3c(O)cc(O[C@@H]4O[C@H](CO[C@@H]5O[C@@H](C)[C@H](O)[C@@H](O)[C@H]5O)[C@@H](O)[C@H](O)[C@H]4O)cc3O2)cc1OC | inactive
CCCN(CCC)C(=O)SCC | inactive
CC/C(C)=N/O | inactive
CC/C=C(\C(=O)N[C@@H]1C(=O)N2C(C(=O)OCOC(=O)C(C)(C)C)=C(COC(N)=O)CS[C@H]12)c1csc(N)n1 | inactive
COC(=O)CCCCC(=O)OC | inactive
C[Si](C)(C)N[Si](C)(C)C | inactive
COC(=O)/C=C\C(=O)OC | inactive
O=C1C(N(CO)C(=O)NCO)N(CO)C(=O)N1CO (stereo unspecified) | inactive
NC(N)=S | inactive
c1cnc2c(c1)ccc1cccnc12 | inactive
Nc1cccc(N)n1 | inactive
OCC(CO)(CO)CO | inactive
Oc1ccc(Cc2ccccc2O)cc1 | inactive
